# Experimental data: paper PMC7862700, “An all-to-all approach to the identification of sequence-specific readers for epigenetic DNA modifications on cytosine”
# Columns and labels:
# Experiment in all cases: DAPPL (digital affinity profiling via proximity ligation, sequencing); 10 mM Tris-HCl pH 7.5, 50 mM NaCl, 1 mM DTT, 4% glycerol, room temperature, 30 min; GST-TFs on glutathione beads, 16-mer random dsDNA library, 0.1% formaldehyde crosslink after washing; high values mean tight binding
# FLI1 = molecular target: T1, FLI1 (Homo sapiens, UniProt Q01543 1-452); conditions: protein: recombinant; tags: N-terminal GST; dsDNA, one strand shown
# T1 sequence: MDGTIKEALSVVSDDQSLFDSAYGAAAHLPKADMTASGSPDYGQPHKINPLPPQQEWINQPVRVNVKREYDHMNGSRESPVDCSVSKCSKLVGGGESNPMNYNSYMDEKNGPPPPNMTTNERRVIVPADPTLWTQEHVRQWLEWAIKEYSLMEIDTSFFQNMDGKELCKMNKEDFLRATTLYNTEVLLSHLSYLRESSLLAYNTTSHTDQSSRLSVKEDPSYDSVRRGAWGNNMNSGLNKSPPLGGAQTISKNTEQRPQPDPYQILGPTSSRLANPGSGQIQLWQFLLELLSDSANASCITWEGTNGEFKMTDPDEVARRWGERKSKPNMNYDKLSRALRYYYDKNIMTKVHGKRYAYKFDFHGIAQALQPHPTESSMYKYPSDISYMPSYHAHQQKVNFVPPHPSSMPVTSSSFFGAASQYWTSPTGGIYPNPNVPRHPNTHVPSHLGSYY
# How it was run: (§1)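 Binding signal is given per hexamer as its read frequency for a factor divided by its frequency in the tag-only sample. GST-fused human transcription factors were expressed in yeast, captured on glutathione beads, barcoded with DNA and pooled with that sample, then incubated with 200 nmole of a 16-mer random double-stranded DNA library in Tris/NaCl/DTT/glycerol buffer for 30 min at room temperature. The pools were then washed, crosslinked, proximity-ligated, amplified by PCR and sequenced on an Illumina NextSeq500.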
# ELK1 = molecular target: T2, ELK1 (Homo sapiens, UniProt P19419 1-428); conditions: protein: recombinant; tags: N-terminal GST; dsDNA, one strand shown
# T2 sequence: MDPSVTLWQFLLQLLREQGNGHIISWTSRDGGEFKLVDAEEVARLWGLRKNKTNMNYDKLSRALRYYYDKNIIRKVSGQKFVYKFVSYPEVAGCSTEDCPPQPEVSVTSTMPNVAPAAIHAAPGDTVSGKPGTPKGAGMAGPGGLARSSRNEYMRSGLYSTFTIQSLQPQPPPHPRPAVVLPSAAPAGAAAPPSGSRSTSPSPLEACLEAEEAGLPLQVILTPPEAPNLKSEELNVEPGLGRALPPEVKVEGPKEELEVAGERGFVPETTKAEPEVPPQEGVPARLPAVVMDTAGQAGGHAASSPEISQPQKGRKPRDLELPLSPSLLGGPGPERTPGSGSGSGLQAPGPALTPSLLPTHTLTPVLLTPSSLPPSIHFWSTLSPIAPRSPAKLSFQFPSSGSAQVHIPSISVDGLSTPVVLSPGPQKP
# How it was run: as §1
# GABPA = molecular target: T3, GABPA (Homo sapiens, UniProt Q06546 1-454); conditions: protein: recombinant; tags: N-terminal GST; dsDNA, one strand shown
# T3 sequence: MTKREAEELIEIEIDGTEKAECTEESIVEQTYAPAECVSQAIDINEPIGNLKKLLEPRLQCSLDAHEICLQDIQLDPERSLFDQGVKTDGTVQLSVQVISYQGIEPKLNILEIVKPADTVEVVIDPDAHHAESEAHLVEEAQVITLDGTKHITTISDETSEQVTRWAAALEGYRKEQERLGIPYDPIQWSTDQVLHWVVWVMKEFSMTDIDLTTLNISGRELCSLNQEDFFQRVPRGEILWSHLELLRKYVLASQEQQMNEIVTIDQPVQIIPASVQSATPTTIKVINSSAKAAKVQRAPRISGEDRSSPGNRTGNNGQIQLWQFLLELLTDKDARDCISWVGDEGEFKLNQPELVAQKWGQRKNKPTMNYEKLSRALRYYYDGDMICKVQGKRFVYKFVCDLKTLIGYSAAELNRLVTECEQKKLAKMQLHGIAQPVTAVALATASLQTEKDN
# How it was run: as §1
# ERG = molecular target: T4, ERG (Homo sapiens, UniProt P11308 1-479); conditions: protein: recombinant; tags: N-terminal GST; dsDNA, one strand shown
# T4 sequence: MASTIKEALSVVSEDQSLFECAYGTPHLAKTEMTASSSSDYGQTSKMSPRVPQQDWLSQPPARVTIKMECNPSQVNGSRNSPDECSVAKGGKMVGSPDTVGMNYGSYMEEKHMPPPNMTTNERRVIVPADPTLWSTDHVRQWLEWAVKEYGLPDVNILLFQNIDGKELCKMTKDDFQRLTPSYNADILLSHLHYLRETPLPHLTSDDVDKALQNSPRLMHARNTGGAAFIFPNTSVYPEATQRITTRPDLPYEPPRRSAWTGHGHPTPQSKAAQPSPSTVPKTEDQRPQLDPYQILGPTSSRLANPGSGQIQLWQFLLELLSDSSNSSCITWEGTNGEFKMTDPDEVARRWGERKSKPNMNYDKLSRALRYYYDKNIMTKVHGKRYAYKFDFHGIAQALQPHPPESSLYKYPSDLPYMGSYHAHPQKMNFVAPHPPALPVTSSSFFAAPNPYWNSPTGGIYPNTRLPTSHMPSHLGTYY
# How it was run: as §1
# ELF1 = ELF1 (Homo sapiens, UniProt P32519 1-619); conditions: protein: recombinant; tags: N-terminal GST; dsDNA, one strand shown
# How it was run: as §1
# EHF = molecular target: T5, EHF (Homo sapiens, UniProt Q9NZC4 1-300); conditions: protein: recombinant; tags: N-terminal GST; dsDNA, one strand shown
# T5 sequence: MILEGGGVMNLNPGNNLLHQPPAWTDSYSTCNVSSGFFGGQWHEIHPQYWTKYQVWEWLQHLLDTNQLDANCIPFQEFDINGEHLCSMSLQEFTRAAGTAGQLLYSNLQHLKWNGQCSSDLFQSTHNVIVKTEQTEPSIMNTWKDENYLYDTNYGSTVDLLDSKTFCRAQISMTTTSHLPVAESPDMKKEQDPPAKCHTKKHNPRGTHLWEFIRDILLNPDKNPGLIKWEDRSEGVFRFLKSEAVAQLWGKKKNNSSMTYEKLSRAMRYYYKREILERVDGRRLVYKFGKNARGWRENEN
# How it was run: as §1
# SPI1 = SPI1 (Homo sapiens, UniProt P17947 1-270); conditions: protein: recombinant; tags: N-terminal GST; dsDNA, one strand shown
# How it was run: as §1
# SPIB = SPIB (Homo sapiens, UniProt Q01892 1-262); conditions: protein: recombinant; tags: N-terminal GST; dsDNA, one strand shown
# How it was run: as §1
# ELK3 = molecular target: T6, ELK3 (Homo sapiens, UniProt P41970 1-407); conditions: protein: recombinant; tags: N-terminal GST; dsDNA, one strand shown
# T6 sequence: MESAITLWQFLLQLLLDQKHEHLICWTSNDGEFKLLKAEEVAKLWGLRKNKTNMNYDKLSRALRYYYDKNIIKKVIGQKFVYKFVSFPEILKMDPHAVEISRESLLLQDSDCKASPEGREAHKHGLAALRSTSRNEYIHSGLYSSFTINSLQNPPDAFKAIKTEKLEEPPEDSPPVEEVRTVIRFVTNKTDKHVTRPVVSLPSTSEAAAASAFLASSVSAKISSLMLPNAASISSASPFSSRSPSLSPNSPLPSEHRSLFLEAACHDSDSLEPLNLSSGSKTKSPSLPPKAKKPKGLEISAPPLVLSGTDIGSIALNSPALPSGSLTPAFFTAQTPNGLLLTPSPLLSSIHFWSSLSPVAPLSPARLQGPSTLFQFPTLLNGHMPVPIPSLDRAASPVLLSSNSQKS
# How it was run: as §1
# FEV = molecular target: T7, FEV (Homo sapiens, UniProt Q99581 1-238); conditions: protein: recombinant; tags: N-terminal GST; dsDNA, one strand shown
# T7 sequence: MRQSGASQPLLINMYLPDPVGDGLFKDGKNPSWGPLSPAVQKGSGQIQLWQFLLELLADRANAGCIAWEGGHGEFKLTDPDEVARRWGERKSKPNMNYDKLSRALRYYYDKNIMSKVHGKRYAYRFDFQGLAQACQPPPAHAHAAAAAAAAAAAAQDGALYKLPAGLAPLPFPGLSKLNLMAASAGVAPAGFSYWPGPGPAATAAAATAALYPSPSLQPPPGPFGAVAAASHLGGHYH
# How it was run: as §1
# ETV5 = ETV5 (Homo sapiens, UniProt P41161 1-510); conditions: protein: recombinant; tags: N-terminal GST; dsDNA, one strand shown
# How it was run: as §1
# HSF1 = HSF1 (Homo sapiens, UniProt Q00613 1-529); conditions: protein: recombinant; tags: N-terminal GST; chain copies: 3; dsDNA, one strand shown
# How it was run: as §1
# SPIC = molecular target: T8, SPIC (Homo sapiens, UniProt Q8N5J4 1-248); conditions: protein: recombinant; tags: N-terminal GST; dsDNA, one strand shown
# T8 sequence: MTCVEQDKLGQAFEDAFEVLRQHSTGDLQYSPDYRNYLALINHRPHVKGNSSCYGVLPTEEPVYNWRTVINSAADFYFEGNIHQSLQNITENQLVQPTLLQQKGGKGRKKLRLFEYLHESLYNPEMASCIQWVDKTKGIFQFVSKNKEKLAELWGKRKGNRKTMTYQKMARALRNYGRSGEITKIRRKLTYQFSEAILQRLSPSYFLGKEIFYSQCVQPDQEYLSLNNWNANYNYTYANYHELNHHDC
# How it was run: as §1
# ELF4 = ELF4 (Homo sapiens, UniProt Q99607 1-663); conditions: protein: recombinant; tags: N-terminal GST; dsDNA, one strand shown
# How it was run: as §1
# ELK4 = molecular target: T9, ELK4 (Homo sapiens, UniProt P28324-2 1-405); conditions: protein: recombinant; tags: N-terminal GST; dsDNA, one strand shown
# T9 sequence: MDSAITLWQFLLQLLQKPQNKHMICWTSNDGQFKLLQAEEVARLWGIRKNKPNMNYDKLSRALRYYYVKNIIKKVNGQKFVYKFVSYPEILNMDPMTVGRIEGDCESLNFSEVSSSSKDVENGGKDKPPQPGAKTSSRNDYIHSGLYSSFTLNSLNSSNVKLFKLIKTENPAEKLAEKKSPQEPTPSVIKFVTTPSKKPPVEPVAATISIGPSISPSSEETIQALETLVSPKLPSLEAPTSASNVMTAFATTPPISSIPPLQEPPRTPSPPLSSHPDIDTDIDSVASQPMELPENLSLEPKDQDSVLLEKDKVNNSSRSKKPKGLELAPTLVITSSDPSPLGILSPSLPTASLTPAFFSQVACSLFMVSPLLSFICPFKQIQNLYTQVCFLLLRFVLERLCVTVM
# How it was run: as §1
# ETV2 = molecular target: T10, ETV2 (Homo sapiens, UniProt O00321 1-342); conditions: protein: recombinant; tags: N-terminal GST; dsDNA, one strand shown
# T10 sequence: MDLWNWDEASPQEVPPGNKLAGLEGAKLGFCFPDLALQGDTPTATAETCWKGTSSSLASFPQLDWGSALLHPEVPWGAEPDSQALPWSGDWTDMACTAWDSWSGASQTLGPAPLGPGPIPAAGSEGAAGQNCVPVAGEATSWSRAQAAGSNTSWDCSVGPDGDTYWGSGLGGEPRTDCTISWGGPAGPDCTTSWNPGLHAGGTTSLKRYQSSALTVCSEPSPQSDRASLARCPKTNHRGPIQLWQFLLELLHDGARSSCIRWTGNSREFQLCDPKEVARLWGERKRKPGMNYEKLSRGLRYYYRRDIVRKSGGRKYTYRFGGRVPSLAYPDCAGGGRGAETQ
# How it was run: as §1
# ELF3 = molecular target: T11, ELF3 (Homo sapiens, UniProt P78545 1-371); conditions: protein: recombinant; tags: N-terminal GST; dsDNA, one strand shown
# T11 sequence: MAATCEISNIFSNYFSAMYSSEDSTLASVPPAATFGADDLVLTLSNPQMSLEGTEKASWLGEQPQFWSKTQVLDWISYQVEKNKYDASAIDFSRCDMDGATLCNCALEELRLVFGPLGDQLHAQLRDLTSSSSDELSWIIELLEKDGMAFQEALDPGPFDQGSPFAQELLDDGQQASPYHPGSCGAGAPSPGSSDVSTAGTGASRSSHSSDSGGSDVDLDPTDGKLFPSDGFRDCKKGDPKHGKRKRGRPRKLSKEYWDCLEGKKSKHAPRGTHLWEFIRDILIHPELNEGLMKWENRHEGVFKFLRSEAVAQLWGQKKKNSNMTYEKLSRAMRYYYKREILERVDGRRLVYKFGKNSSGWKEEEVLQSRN
# How it was run: as §1
# CRX = CRX (Homo sapiens, UniProt O43186 1-299); conditions: protein: recombinant; tags: N-terminal GST; dsDNA, one strand shown
# How it was run: as §1
# ETV1 = ETV1 (Homo sapiens, UniProt P50549 1-477); conditions: protein: recombinant; tags: N-terminal GST; dsDNA, one strand shown
# How it was run: as §1
# Chain of SPIB (Q01892 whole entry): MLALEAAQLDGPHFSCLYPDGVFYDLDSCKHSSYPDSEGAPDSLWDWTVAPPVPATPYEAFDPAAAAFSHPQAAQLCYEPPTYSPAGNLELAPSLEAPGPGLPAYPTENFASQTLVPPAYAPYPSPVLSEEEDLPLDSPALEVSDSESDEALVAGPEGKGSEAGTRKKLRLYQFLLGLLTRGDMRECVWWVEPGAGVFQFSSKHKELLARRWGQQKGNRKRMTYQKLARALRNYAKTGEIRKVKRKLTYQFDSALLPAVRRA
# Chain of HSF1 (Q00613 whole entry): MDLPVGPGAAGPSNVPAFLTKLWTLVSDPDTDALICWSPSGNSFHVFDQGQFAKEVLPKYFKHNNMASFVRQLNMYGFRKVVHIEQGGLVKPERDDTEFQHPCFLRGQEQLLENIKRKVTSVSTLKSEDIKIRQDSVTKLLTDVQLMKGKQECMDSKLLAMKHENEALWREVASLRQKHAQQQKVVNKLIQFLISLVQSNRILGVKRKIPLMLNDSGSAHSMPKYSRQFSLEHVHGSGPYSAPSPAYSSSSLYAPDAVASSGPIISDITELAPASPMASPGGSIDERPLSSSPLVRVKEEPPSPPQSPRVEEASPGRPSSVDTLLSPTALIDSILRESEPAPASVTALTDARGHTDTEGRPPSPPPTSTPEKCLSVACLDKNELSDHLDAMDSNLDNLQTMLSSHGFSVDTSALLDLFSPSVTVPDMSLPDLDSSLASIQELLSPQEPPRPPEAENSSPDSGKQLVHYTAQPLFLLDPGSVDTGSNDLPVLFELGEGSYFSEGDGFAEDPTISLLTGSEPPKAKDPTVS
# Chain of ETV1 (P50549 whole entry): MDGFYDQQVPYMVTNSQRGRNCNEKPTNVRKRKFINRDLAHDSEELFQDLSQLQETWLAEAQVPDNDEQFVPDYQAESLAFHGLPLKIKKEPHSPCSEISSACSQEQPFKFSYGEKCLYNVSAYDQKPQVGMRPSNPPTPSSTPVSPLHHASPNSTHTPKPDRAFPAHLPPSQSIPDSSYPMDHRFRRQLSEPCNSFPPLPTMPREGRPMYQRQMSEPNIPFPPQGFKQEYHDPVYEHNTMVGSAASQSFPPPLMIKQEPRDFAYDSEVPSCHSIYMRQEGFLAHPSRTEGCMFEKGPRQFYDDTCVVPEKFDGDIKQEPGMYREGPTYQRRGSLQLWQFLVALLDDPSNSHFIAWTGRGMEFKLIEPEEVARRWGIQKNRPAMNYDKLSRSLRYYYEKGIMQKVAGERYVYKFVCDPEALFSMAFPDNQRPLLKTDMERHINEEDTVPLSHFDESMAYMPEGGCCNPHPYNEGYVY
# Chain of ELF4 (Q99607 whole entry): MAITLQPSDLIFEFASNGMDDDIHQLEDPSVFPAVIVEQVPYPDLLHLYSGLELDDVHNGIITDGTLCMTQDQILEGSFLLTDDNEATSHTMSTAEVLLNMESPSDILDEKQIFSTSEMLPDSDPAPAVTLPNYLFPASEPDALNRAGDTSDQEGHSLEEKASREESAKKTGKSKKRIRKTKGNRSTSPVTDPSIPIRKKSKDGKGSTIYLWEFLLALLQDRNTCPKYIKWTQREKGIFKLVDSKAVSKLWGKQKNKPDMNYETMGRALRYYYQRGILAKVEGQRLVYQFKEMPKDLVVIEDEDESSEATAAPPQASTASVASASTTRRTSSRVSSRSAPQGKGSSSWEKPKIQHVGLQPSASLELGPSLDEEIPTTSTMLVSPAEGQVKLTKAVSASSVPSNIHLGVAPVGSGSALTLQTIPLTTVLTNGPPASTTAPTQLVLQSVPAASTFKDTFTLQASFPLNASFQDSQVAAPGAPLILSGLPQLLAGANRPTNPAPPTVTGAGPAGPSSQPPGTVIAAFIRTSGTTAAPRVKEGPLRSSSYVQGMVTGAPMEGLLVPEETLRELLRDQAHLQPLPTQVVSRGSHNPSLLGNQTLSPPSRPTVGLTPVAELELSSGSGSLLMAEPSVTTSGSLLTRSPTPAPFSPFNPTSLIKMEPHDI
# Chain of ELF1 (P32519 whole entry): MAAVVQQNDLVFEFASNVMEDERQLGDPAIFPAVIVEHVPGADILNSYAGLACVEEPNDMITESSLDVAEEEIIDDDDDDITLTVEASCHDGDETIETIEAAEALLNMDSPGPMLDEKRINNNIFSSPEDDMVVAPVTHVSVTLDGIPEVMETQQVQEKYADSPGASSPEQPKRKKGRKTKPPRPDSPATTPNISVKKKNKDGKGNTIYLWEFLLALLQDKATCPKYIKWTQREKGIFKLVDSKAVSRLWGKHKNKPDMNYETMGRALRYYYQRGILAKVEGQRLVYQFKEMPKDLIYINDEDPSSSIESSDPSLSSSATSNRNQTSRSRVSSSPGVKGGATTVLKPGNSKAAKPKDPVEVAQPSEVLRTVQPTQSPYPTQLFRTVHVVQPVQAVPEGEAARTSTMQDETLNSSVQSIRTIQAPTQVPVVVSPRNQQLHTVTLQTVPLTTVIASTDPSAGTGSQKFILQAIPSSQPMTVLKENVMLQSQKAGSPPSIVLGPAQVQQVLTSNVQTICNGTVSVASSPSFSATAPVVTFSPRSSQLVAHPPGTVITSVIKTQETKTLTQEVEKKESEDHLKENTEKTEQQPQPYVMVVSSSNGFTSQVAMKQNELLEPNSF
# Chain of ETV5 (P41161 whole entry): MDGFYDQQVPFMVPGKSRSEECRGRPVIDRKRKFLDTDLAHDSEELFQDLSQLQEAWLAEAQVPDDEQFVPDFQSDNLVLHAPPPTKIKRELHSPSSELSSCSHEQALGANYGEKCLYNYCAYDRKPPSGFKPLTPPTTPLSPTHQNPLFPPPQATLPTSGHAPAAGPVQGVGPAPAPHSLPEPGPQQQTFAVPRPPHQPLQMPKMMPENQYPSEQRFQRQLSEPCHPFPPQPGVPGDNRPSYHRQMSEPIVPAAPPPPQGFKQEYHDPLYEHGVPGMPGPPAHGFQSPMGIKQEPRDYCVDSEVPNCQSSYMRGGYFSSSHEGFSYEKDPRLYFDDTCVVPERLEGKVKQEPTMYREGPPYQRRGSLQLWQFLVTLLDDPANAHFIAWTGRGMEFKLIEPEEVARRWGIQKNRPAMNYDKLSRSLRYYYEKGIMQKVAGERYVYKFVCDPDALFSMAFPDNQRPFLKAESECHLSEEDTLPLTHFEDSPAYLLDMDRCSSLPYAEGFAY
# Chain of CRX (O43186 whole entry): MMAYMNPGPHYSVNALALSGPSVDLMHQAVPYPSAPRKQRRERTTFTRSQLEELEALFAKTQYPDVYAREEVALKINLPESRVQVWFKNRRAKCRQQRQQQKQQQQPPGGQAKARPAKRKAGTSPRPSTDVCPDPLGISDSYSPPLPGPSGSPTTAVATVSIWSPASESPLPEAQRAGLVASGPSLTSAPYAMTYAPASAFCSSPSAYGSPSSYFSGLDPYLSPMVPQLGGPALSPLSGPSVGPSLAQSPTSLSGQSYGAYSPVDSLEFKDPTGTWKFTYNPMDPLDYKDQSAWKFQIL
sequence,measurement,setting,value
TTTATG,binding signal,FLI1,"1.31 fold enrichment (6-mer frequency, TF over GST control)"
same,binding signal,ELK1,"1.21 fold enrichment (6-mer frequency, TF over GST control)"
same,binding signal,GABPA,"1.4 fold enrichment (6-mer frequency, TF over GST control)"
same,binding signal,ERG,"1.21 fold enrichment (6-mer frequency, TF over GST control)"
same,binding signal,ELF1,"1.18 fold enrichment (6-mer frequency, TF over GST control)"
same,binding signal,EHF,"1.34 fold enrichment (6-mer frequency, TF over GST control)"
same,binding signal,SPI1,"1.34 fold enrichment (6-mer frequency, TF over GST control)"
same,binding signal,SPIB,"1.29 fold enrichment (6-mer frequency, TF over GST control)"
same,binding signal,ELK3,"1.34 fold enrichment (6-mer frequency, TF over GST control)"
same,binding signal,FEV,"1.26 fold enrichment (6-mer frequency, TF over GST control)"
same,binding signal,ETV5,"1.36 fold enrichment (6-mer frequency, TF over GST control)"
same,binding signal,HSF1,"1.37 fold enrichment (6-mer frequency, TF over GST control)"
same,binding signal,SPIC,"1.5 fold enrichment (6-mer frequency, TF over GST control)"
same,binding signal,ELF4,"1.21 fold enrichment (6-mer frequency, TF over GST control)"
same,binding signal,ELK4,"1.16 fold enrichment (6-mer frequency, TF over GST control)"
same,binding signal,ETV2,"1.34 fold enrichment (6-mer frequency, TF over GST control)"
same,binding signal,ELF3,"1.37 fold enrichment (6-mer frequency, TF over GST control)"
same,binding signal,CRX,"1.74 fold enrichment (6-mer frequency, TF over GST control)"
same,binding signal,ETV1,"1.32 fold enrichment (6-mer frequency, TF over GST control)"
